PubChem BioAssay (NCI)
About 79,000 compounds went through this panel and 15% of them were active in at least one assay; those are over-represented in the sample as a whole. Activity calls are given as the source filed them. Cut-off read from the data, not from the text of the source: active = growth inhibition above about 70%; inactive = the rest.

Key:
[1] = NCI Yeast Anticancer Drug Screen. Data for the mec2-1 strain (AID 157); conditions: S. cerevisiae mec2-1 strain, stronger effect = higher value
Outline: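 Mutant yeast (mec2-1) grown with compound; growth inhibition relative to vehicle control reported.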

[2] = NCI Yeast Anticancer Drug Screen. Data for the rad14 strain (AID 159);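 note: 0% = growth of vehicle-treated control cultures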; conditions: S. cerevisiae rad14 strain growth inhibition, stronger effect = higher value
Outline: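 Yeast cells carrying a defined DNA-repair defect were exposed to compounds, and growth inhibition was calculated relative to vehicle-treated control cultures.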

[3] = NCI Yeast Anticancer Drug Screen. Data for the sgs1 mgt1 strain (AID 161);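 note: 0% = growth of cultures given vehicle only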; conditions: S. cerevisiae sgs1 mgt1 strain, stronger effect = higher value
Outline: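 Compounds are added to genetically altered yeast, and growth is compared with cultures given vehicle alone to give percent inhibition.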

[4] = NCI Yeast Anticancer Drug Screen. Data for the CLN2oe strain (AID 163);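 note: 0% = growth of vehicle-only control cultures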; conditions: S. cerevisiae CLN2oe strain, stronger effect = higher value
Outline: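 Compounds are applied to yeast harbouring a defined cell-cycle control change; reduced growth compared with vehicle-treated controls gives the value.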

[5] = NCI Yeast Anticancer Drug Screen. Data for the cln2 rad14 strain (AID 165);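 note: 0% = growth equal to vehicle treated cultures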; conditions: S. cerevisiae cln2 rad14 strain, stronger effect = higher value
Outline: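 Readout is yeast growth inhibition versus vehicle-treated controls, using a strain with cln2 and rad14 alterations exposed to compound.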

[6] = NCI Yeast Anticancer Drug Screen. Data for the bub3 strain (AID 167); conditions: S. cerevisiae bub3 mutant strain, stronger effect = higher value
Outline: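 Compounds were applied to a genetically altered yeast strain carrying a cell-cycle control defect. Growth inhibition was scored against vehicle-treated controls.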

[7] = NCI Yeast Anticancer Drug Screen. Data for the wt2 strain (AID 169);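 note: 0% = growth of vehicle-treated yeast cultures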; conditions: S. cerevisiae wt2 strain growth inhibition, stronger effect = higher value
Outline: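 Against vehicle-treated controls, the growth of yeast exposed to each compound was compared, and the inhibition was recorded.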

[8] = NCI Yeast Anticancer Drug Screen. Data for the mlh1 strain (AID 171);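 note: 0% = growth of vehicle-treated control cultures of the same strain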; conditions: S. cerevisiae mlh1 strain growth inhibition, stronger effect = higher value
Outline: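 Measured: yeast growth. Reference: vehicle-treated controls. Organism: strain with a defined alteration affecting DNA damage repair or cell cycle control, treated with compound.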

[9] = NCI Yeast Anticancer Drug Screen. Data for the sgs1 strain (AID 173);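 note: 0% = growth of vehicle-only control cultures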; conditions: S. cerevisiae sgs1 mutant, stronger effect = higher value
Outline: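 Each compound was added to cultures of the altered yeast strain. Growth was recorded, and inhibition was derived by comparison with vehicle controls.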

[10] = NCI Yeast Anticancer Drug Screen. Data for the mlh1 rad18 strain (AID 175); conditions: S. cerevisiae mlh1 rad18 strain growth inhibition, stronger effect = higher value
Outline: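 Genetically defined yeast (DNA repair-deficient) exposed to compounds; growth inhibition determined relative to vehicle.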

[11] = NCI Yeast Anticancer Drug Screen. Data for the rad18 strain (AID 177); conditions: S. cerevisiae rad18 mutant growth inhibition, stronger effect = higher value
Outline: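 Vehicle-treated cultures served as the baseline for scoring compound-induced growth inhibition in DNA-repair-mutant yeast.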

[12] = NCI Yeast Anticancer Drug Screen. Data for the rad52 strain (AID 147);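 note: 0% = growth of vehicle-treated control cultures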; conditions: S. cerevisiae rad52 mutant growth inhibition, stronger effect = higher value
Outline: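 The repair-mutant yeast strain was incubated with compounds, then growth was read and inhibition derived relative to vehicle.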

[13] = NCI Yeast Anticancer Drug Screen. Data for the wt1 strain (AID 149);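 note: 0% = growth of vehicle-treated wt1 cultures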; conditions: S. cerevisiae wt1 strain (SPY 50644) growth inhibition, stronger effect = higher value
Outline: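 Yeast wt1 strain exposed to compounds; growth inhibition measured relative to vehicle-treated controls.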

[14] = NCI Yeast Anticancer Drug Screen. Data for the rad50EPP+ strain (AID 151);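 note: 0% = growth of vehicle-treated control cultures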; conditions: S. cerevisiae rad50 mutant strain, stronger effect = higher value
Outline: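 Vehicle-normalised growth inhibition; rad50EPP+ yeast strain, altered in DNA damage repair, compound-treated.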

[15] = NCI Yeast Anticancer Drug Screen. Data for the mgt1 strain (AID 153); conditions: S. cerevisiae mgt1 mutant growth inhibition, stronger effect = higher value
Outline: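 Vehicle-normalized growth inhibition is determined in mgt1 yeast, a strain selected for a defined alteration in DNA repair or cell cycle control.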

[16] = NCI Yeast Anticancer Drug Screen. Data for the rad50 strain (AID 155);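 note: 0% = growth of vehicle-only cultures of the same strain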; conditions: S. cerevisiae rad50 strain growth inhibition, stronger effect = higher value
Outline: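 Yeast carrying a defined DNA repair defect were exposed to test compounds, and growth was compared with vehicle-treated controls to give percent inhibition.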

[17] = at 5.0 µM (retest, dose inferred, filed as 0.5)
[18] = at 50.0 µM (retest, dose inferred, filed as 5.0)

Measured: growth inhibition

CN(C)CCNC(=O)c1cccc2cc([N+](=O)[O-])ccc12
inactive: [1]; [17] 11% | [1]; at 11.0 µM 20% | [2]; at 1.2 µM -1% | [2]; at 3.7 µM 10% | [2]; at 11.0 µM 47% | [3]; [17] -2% | [3]; [18] 68% | [4]; at 1.2 µM 15% | [4]; at 3.7 µM 20% | [4]; at 11.0 µM 43% | [4]; at 33.0 µM 56% | [5]; [17] 23% | [5]; [18] 55% | [6]; at 1.2 µM -12% | [6]; at 3.7 µM -27% | [6]; [17] 8% | [6]; at 11.0 µM -18% | [6]; at 33.0 µM 51% | [6]; [18] 67% | [7]; at 1.2 µM -13% | [7]; at 3.7 µM -10% | [7]; at 11.0 µM 5% | [7]; at 33.0 µM 60% | [8]; at 1.2 µM -7% | [8]; at 3.7 µM 6% | [8]; at 11.0 µM 33% | [8]; at 33.0 µM 69% | [9]; at 1.2 µM 16% | [9]; at 3.7 µM 22% | [9]; at 11.0 µM 49% | [10]; [17] 18% | [10]; at 50.0 µM 45.6% | [11]; at 1.2 µM 7% | [11]; at 3.7 µM 5% | [11]; at 11.0 µM 23%
active: [1]; at 33.0 µM 70% | [1]; [18] 72% | [1]; at 50.0 µM 82.7% | [1]; at 100.0 µM 93% | [2]; at 33.0 µM 80% | [2]; at 100.0 µM 93% | [3]; at 50.0 µM 84.3% | [4]; at 100.0 µM 84% | [5]; at 50.0 µM 71% | [6]; at 50.0 µM 82.8% | [6]; at 100.0 µM 85% | [7]; at 100.0 µM 87% | [8]; at 100.0 µM 92% | [9]; at 33.0 µM 79% | [9]; at 100.0 µM 93% | [10]; [18] 86% | [11]; at 33.0 µM 70% | [11]; at 100.0 µM 90%

CC(C)=NOC(=O)Nc1ccc(Cl)cc1
active: [14]; at 33.0 µM 79% | [14]; at 100.0 µM 95% | [15]; at 100.0 µM 74% | [16]; [17] 87% | [16]; [18] 98% | [1]; [17] 76% | [1]; [18] 99% | [3]; [18] 92% | [3]; at 50.0 µM 72.8% | [5]; [17] 77% | [5]; [18] 90% | [6]; [18] 81% | [7]; at 100.0 µM 79% | [8]; at 100.0 µM 83% | [9]; at 100.0 µM 84% | [10]; [18] 99% | [11]; at 100.0 µM 72%
inactive: [12]; at 1.2 µM 1% | [12]; at 3.7 µM -7% | [12]; at 11.0 µM -8% | [12]; at 33.0 µM 15% | [12]; at 100.0 µM 66% | [13]; at 1.2 µM -24% | [13]; at 3.7 µM -27% | [13]; at 11.0 µM -21% | [13]; at 33.0 µM -18% | [13]; at 100.0 µM 14% | [14]; at 1.2 µM -32% | [14]; at 3.7 µM 18% | [14]; at 11.0 µM 23% | [15]; at 1.2 µM -41% | [15]; at 3.7 µM -60% | [15]; at 11.0 µM -56% | [15]; at 33.0 µM -11% | [16]; at 1.2 µM 2% | [16]; at 3.7 µM 11% | [16]; at 11.0 µM -3% | [16]; at 33.0 µM 28% | [16]; at 50.0 µM 58.2% | [16]; at 100.0 µM 67% | [1]; at 1.2 µM -40% | [1]; at 3.7 µM -26% | [1]; at 11.0 µM -24% | [1]; at 33.0 µM -7% | [1]; at 50.0 µM 29.9% | [1]; at 100.0 µM 47% | [2]; at 1.2 µM -48% | [2]; at 3.7 µM -50% | [2]; at 11.0 µM -30% | [2]; at 33.0 µM -25% | [2]; at 100.0 µM 45% | [3]; [17] 0% | [4]; at 1.2 µM -30% | [4]; at 3.7 µM -18% | [4]; at 11.0 µM -6% | [4]; at 33.0 µM 8% | [4]; at 100.0 µM 38% | [5]; at 50.0 µM 37.2% | [6]; at 1.2 µM -12% | [6]; at 3.7 µM -1% | [6]; [17] 28% | [6]; at 11.0 µM 0% | [6]; at 33.0 µM 8% | [6]; at 50.0 µM 47% | [6]; at 100.0 µM 64% | [7]; at 1.2 µM -34% | [7]; at 3.7 µM -25% | [7]; at 11.0 µM -21% | [7]; at 33.0 µM 5% | [8]; at 1.2 µM -25% | [8]; at 3.7 µM -17% | [8]; at 11.0 µM -22% | [8]; at 33.0 µM 21% | [9]; at 1.2 µM -16% | [9]; at 3.7 µM -12% | [9]; at 11.0 µM -14% | [9]; at 33.0 µM 33% | [10]; [17] 61% | [10]; at 50.0 µM 46.7% | [11]; at 1.2 µM -32% | [11]; at 3.7 µM -38% | [11]; at 11.0 µM -39% | [11]; at 33.0 µM 10%

CCCCCCN(CCCCCC)CC(O)c1ccnc2ccc(OC)cc12 (centres undefined)
inactive: [12]; at 1.2 µM 0% | [12]; at 3.7 µM -2% | [12]; at 11.0 µM -5% | [12]; at 33.0 µM -7% | [12]; at 100.0 µM 66% | [13]; at 1.2 µM -1% | [13]; at 3.7 µM -3% | [13]; at 11.0 µM -5% | [13]; at 33.0 µM -7% | [13]; at 100.0 µM 15% | [14]; at 1.2 µM -4% | [14]; at 3.7 µM -2% | [14]; at 11.0 µM -2% | [14]; at 33.0 µM -5% | [14]; at 100.0 µM -8% | [15]; at 1.2 µM 1% | [15]; at 3.7 µM 2% | [15]; at 11.0 µM 0% | [15]; at 33.0 µM -3% | [16]; at 1.2 µM 1% | [16]; at 3.7 µM 1% | [16]; [17] -9% | [16]; at 11.0 µM -1% | [16]; at 33.0 µM -3% | [16]; [18] 27% | [16]; at 50.0 µM -10.1% | [16]; at 100.0 µM 69% | [1]; at 1.2 µM 2% | [1]; at 3.7 µM -1% | [1]; [17] -5% | [1]; at 11.0 µM 1% | [1]; at 33.0 µM 2% | [1]; [18] 18% | [1]; at 50.0 µM 1.15% | [1]; at 100.0 µM 67% | [2]; at 1.2 µM -2% | [2]; at 3.7 µM -3% | [2]; at 11.0 µM -4% | [2]; at 33.0 µM -5% | [2]; at 100.0 µM 63% | [3]; [17] -9% | [3]; [18] 49% | [4]; at 1.2 µM 6% | [4]; at 3.7 µM 1% | [4]; at 11.0 µM -1% | [4]; at 33.0 µM 1% | [4]; at 100.0 µM 36% | [5]; [17] -12% | [5]; [18] 26% | [5]; at 50.0 µM -8.6% | [6]; at 1.2 µM 5% | [6]; at 3.7 µM 5% | [6]; [17] -1% | [6]; at 11.0 µM 6% | [6]; at 33.0 µM 4% | [6]; [18] 40% | [6]; at 50.0 µM 26.6% | [6]; at 100.0 µM 61% | [7]; at 1.2 µM -1% | [7]; at 3.7 µM -4% | [7]; at 11.0 µM -5% | [7]; at 33.0 µM -5% | [7]; at 100.0 µM 68% | [8]; at 1.2 µM -1% | [8]; at 3.7 µM -3% | [8]; at 11.0 µM -3% | [8]; at 33.0 µM -4% | [9]; at 1.2 µM -3% | [9]; at 3.7 µM -2% | [9]; at 11.0 µM -3% | [9]; at 33.0 µM -3% | [10]; [17] -3% | [10]; [18] 14% | [10]; at 50.0 µM 38.1% | [11]; at 1.2 µM -5% | [11]; at 3.7 µM -7% | [11]; at 11.0 µM -7% | [11]; at 33.0 µM -13% | [11]; at 100.0 µM 35%
active: [15]; at 100.0 µM 74% | [3]; at 50.0 µM 74.5% | [8]; at 100.0 µM 74% | [9]; at 100.0 µM 79%
